Test [1] deals with Luciferin 4-monooxygenase (Photinus pyralis) (UniProt P08659). The test can be described thus: qHTS assay to identify small molecule inhibitors of firefly luciferase (AID 1224835). Also: nearly all actives have a fitted effect of over 25% in size. Also: potency is read from the fitted curve at half-maximal effect. In short, it runs like this: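 Quantitative HTS format; KM concentrations of both substrates. Purified P. pyralis FLuc activity quantified from luminescence images.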
Test [2] is described as follows: qHTS assay to identify small molecule agonists of the constitutive androstane receptor (CAR) signaling pathway - cell viability counter screen (AID 1224836). Also: nearly all actives have a fitted effect of over 45% in size. Also: potency is read from the fitted curve at half-maximal effect. As to viability change, negative = cytotoxic: % is scaled to controls: 0 for no effect and ±100 for the full control effect. In short, it runs like this: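 Viability read-out: CellTiter-Fluor fluorescence after 23 h compound exposure at 37 C/5% CO2 in double-stable HepG2-CYP2B6-hCAR cells, with PK11195 present at 0.75 uM final; compounds tested in 15-point titration.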

Test [3] can be described thus: qHTS assay to identify small molecule antagonists of the constitutive androstane receptor (CAR) signaling pathway - cell viability counter screen (AID 1224837). Also: nearly all actives have a fitted effect of over 45% in size. Also: potency is read from the fitted curve at half-maximal effect. As to activity change, negative = cytotoxicity: % is scaled to controls: 0 for no effect and ±100 for the full control effect. In short, it runs like this:
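HepG2 cells stably carrying hCAR and CYP2B6-2.2kb reporter, stimulated with 50 nM CITCO and compounds at 15 concentrations for 23 h at 37 C. Viability measured by CellTiter-Fluor fluorescence.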

For test [4], the target named is Nuclear receptor subfamily 1 group I member 3 (Homo sapiens) (UniProt Q14994). The test can be described thus: qHTS assay to identify small molecule antagonists of the constitutive androstane receptor (CAR) signaling pathway (AID 1224838). Also: % is scaled to controls: 0 for no effect and ±100 for the full control effect; nearly all actives have a fitted effect of over 40% in size. In outline: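 HepG2 cells stably carrying hCAR and a CYP2B6-2.2kb luciferase reporter, seeded 4 hrs before compound (15 concentrations). Stimulated with 50 nM CITCO for 24 hr at 37 C. ONE-Glo luminescence read after 30 min at room temperature.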
Chain of Nuclear receptor subfamily 1 group I member 3 (Homo sapiens) (Q14994 whole entry, looked up): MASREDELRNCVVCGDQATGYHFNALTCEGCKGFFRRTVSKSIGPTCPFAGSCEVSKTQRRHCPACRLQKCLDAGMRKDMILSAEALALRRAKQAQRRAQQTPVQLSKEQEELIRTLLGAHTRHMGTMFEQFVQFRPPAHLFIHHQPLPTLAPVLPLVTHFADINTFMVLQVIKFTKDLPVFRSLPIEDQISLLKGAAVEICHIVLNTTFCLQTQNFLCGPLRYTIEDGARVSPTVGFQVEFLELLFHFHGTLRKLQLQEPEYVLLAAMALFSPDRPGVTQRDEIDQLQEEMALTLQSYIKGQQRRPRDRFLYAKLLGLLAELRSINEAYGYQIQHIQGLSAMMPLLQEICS

Test [5] is described as follows: qHTS assay to identify small molecule antagonists of the estrogen related receptor signaling pathway with the pleiotropic PPARgamma coactivator (PGC) from Tox21 10K library - cell viability counter screen (AID 1224840; active = well fitted cell-killing curve with a large enough effect in the repeat runs, not every such curve was filed as active; also: nearly all actives have a fitted effect of over 40% in size; also: potency is read from the fitted curve at half-maximal effect; as to viability change, negative = cytotoxic: % is scaled to controls: 0 for no effect and ±100 for the full control effect). In short, it runs like this: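 PGC/ERR cells (2,000/well) plated 6 h, then compound-treated for 17.5 h at 37 C. Viability measured by CellTiter-Fluor fluorescence after 30 min at 37 C, multiplexed with the pathway assay.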

The nature of test [6]: qHTS assay to identify small molecule antagonists of the estrogen related receptor signaling pathway with the pleiotropic PPARgamma coactivator (PGC) from Tox21 10K library (AID 1224841; call rule not given here; also: actives are mostly falling curves and most rising ones were filed inactive; nearly all actives have a fitted effect of over 50% in size; also: potency is read from the fitted curve at half-maximal effect). In short, it runs like this: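 PGC/ERR cell line, 2,000 cells/well, pre-incubated 6 hours at 37 C, then exposed to compounds for 18 hours at 37 C; luciferase read with One-Glo luminescence after 30 min at room temperature.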

Test [7] in a line: qHTS assay to identify small molecule agonists of the estrogen related receptor signaling pathway with the pleiotropic PPARgamma coactivator (PGC) from Tox21 10K library (AID 1224842). Also: nearly all actives have a fitted effect of over 15% in size. Also: potency is read from the fitted curve at half-maximal effect. In short, it runs like this: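 PGC/ERR reporter cells (NTP line) were seeded 2,000 per well, rested 6 h at 37 C/5% CO2, then pin-dosed with compounds in DMSO for 18 h at 37 C; luciferase read by One-Glo luminescence after 30 min at room temperature.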

Test [8] in a line: qHTS assay to identify small molecule agonists of the hypoxia (HIF-1) signaling pathway - cell viability counter screen (AID 1224844; calls by dose curve; also: % is scaled to controls: 0 for no effect and ±100 for the full control effect; nearly all actives have a fitted effect of over 50% in size). In outline: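 HRE-bla ME-180 cells, 2,000/well in 0.5% dialyzed FBS medium, treated 17 h at 37C with compounds. Viability read in the same wells as the bla reporter, by CellTiter-Glo luminescence after 30 min at room temperature.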
A short description of test [9]: qHTS assay to identify small molecule agonists of H2AX (AID 1224845; active = well fitted activation curve with a large enough effect in the signal ratio in the repeat runs, not every such curve was filed as active; the % refers to the signal ratio; also: potency is read from the fitted curve at half-maximal effect). In short, it runs like this:
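Wild-type CHO-K1 cells plated overnight, then exposed 3 hr at 37C to compounds at 15 concentrations (0.76% DMSO). Lysed, then HTRF anti-pH2AX(S139)-cryptate/anti-H2AX-d2 detection after 24 hr at room temperature; emissions 665 and 620 nm.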

A short description of test [10]: qHTS assay to identify small molecule agonists of the hypoxia (HIF-1) signaling pathway (AID 1224846; active = well fitted activation curve with a large enough effect in the signal ratio in the repeat runs, not every such curve was filed as active; the % refers to the signal ratio; also: % is scaled to controls: 0 for no effect and ±100 for the full control effect). In short, it runs like this: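 HRE-bla ME-180 beta-lactamase reporter cells in medium with 0.5% dialyzed FBS, pre-incubated 5 h then exposed to compounds 17 h at 37C, 5% CO2; reporter induction read with CCF4-AM FRET substrate.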
The nature of test [11]: qHTS assay to identify small molecule antagonists of the estrogen related receptor (ERR) signaling pathway from Tox21 library (AID 1224848). Also: nearly all actives have a fitted effect of over 50% in size. Also: potency is read from the fitted curve at half-maximal effect. In outline:
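Screening used an ERR reporter line supplied by NTP, exposed for 18 h at 37 C to library compounds delivered in DMSO. Signal was luciferase luminescence developed with ONE-Glo at room temperature for 30 min.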

Test [12] is described as follows: qHTS assay to identify small molecule agonists of the estrogen related receptor (ERR) signaling pathway from Tox21 library (AID 1224849; calls by dose curve; also: % is scaled to controls: 0 for no effect and ±100 for the full control effect; nearly all actives have a fitted effect of over 15% in size). The conditions noted are these: ERR reporter cell line, ONE-Glo luciferase, 18 h. In outline: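 ERR reporter cells (NTP line) pre-incubated 6 hours at 37 C, then exposed to compounds for 18 hours at 37 C. ONE-Glo luciferase luminescence was read after 30 minutes at room temperature.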

Test [13] can be described thus: qHTS RealTime-Glo MT Cell Viability Assay in HepG2 cells - 24 hour (AID 1224867). Also: nearly all actives have a fitted effect of over 50% in size. Also: potency is read from the fitted curve at half-maximal effect. In outline: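 Cell number in HepG2 cultures estimated from NanoLuc luminescence generated by metabolic reduction of a prosubstrate by living cells. The homogeneous, nonlytic format allowed repeated reads at 0, 8, 16, 24, 32 and 40 h of compound exposure.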
Test [14] can be described thus: qHTS RealTime-Glo MT Cell Viability Assay in HEK293 cells - 32 hour (AID 1224868). Also: nearly all actives have a fitted effect of over 50% in size. Also: potency is read from the fitted curve at half-maximal effect. In short, it runs like this: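 Homogeneous bioluminescent viability format in HEK293 cells (600 cells/well). Following 5 h at 37 C/5% CO2, 23 nL compound was pintooled; the signal was measured repeatedly during 40 h incubation.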
In test [15] the target is Nuclear receptor subfamily 1 group I member 3 (Homo sapiens) (UniProt Q14994). The test can be described thus: qHTS assay to identify small molecule agonists of the constitutive androstane receptor (CAR) signaling pathway (AID 1224839). Also: % is scaled to controls: 0 for no effect and ±100 for the full control effect; nearly all actives have a fitted effect of over 15% in size. In short, it runs like this: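 Luminescence read-out (ONE-Glo, 30 min, room temperature) from double-stable HepG2-CYP2B6-hCAR cells exposed 24 h to 15-point compound series in presence of 0.75 uM PK11195 final.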

For test [16], the target named is Thyrotropin receptor (Homo sapiens) (UniProt P16473). Put plainly: qHTS assay to identify small molecule agonists of the thyroid stimulating hormone receptor (TSHR) signaling pathway (AID 1224843; calls by dose curve; also: % is scaled to controls: 0 for no effect and ±100 for the full control effect; nearly all actives have a fitted effect of over 45% in size). In outline:
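Cell line HEK293 with TSHR; density 800/well. Exposure 30 min RT. Readout HTRF cAMP (cAMP-d2/anti-cAMP-cryptate), 1 h RT before reading.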

Test [17] is described as follows: qHTS assay to identify small molecule agonists of H2AX - cell viability counter screen (AID 1224847; calls by dose curve; also: top concentration of the series differs between compounds; % is scaled to controls: 0 for no effect and ±100 for the full control effect; nearly all actives have a fitted effect of over 30% in size). In outline: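 CHO-K1 wt, 1000 cells/well, o/n 37C; cpds 15 conc, 3 h 37C, 0.76% DMSO; CellTiter-Glo, 30 min RT, luminescence.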
Test [18] can be described thus: A CellTox Green Cytotoxicity Assay to monitor cytotoxicity in HEK293 cells - 0 hour (AID 1224869). Also: nearly all actives have a fitted effect of over 50% in size. Also: potency is read from the fitted curve at half-maximal effect. In outline: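 HEK293 cells, 600/well, were preincubated 5 hours and then exposed to compounds at 37 C for up to 40 hours. A cell-impermeant cyanine dye staining dead-cell DNA was read by fluorescence at 0, 8, 16, 24, 32 and 40 h time points.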
The nature of test [19]: qHTS RealTime-Glo MT Cell Viability Assay in HepG2 cells - 40 hour (AID 1224870). Also: nearly all actives have a fitted effect of over 50% in size. Also: potency is read from the fitted curve at half-maximal effect. In outline:
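HepG2 cells mixed with RealTime-Glo MT reagents (NanoLuc plus cell-permeant prosubstrate) were seeded at 600 cells/well, incubated 5 h at 37 C/5% CO2, then pinned with compounds in DMSO; nonlytic luminescence tracked viability during 40 h treatment.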

A short description of test [20]: qHTS assay to identify small molecule antagonists of the estrogen related receptor (ERR) signaling pathway from Tox21 library - cell viability counter screen (AID 1224834). Also: potency is read from the fitted curve at half-maximal effect; nearly all actives have a fitted effect of over 30% in size. In short, it runs like this: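 ERR reporter cells, 2,000 per well, rested 6 h, then exposed to compound in DMSO for 17.5 hours at 37 C. Viability read as fluorescence after 30 min with CellTiter-Fluor.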

Each structure is given as a SMILES string. “And” between values parts separate entries of the source, which are not always exact repeats. Equal values may be shown once. Unmarked numbers belong to inactive results. Inconclusive results are not listed. The source made the active and inactive calls. Unless noted, calls follow the shape of the dose curve; as a rule, active = well fitted curve in the direction sought with a large enough effect in the repeat runs; inconclusive = weak or mixed curves; inactive = no such curve, though single readings can be large; an effect the other way counts as inactive or inconclusive.

Chain of Luciferin 4-monooxygenase (Photinus pyralis) (P08659 whole entry, looked up): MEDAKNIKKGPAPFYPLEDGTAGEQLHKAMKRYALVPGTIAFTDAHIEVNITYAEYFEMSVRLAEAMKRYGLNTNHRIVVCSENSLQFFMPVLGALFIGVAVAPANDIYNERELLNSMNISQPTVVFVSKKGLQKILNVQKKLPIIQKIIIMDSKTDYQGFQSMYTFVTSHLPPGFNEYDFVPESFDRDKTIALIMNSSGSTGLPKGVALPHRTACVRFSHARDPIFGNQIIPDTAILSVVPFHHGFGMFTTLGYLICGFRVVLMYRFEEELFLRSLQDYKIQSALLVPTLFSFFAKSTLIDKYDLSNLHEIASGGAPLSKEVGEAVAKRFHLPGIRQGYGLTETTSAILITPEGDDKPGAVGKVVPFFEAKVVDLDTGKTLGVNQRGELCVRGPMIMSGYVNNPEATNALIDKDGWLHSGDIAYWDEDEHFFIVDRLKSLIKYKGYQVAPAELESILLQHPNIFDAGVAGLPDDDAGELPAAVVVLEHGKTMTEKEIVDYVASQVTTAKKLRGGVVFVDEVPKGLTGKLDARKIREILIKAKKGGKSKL
Chain of Thyrotropin receptor (Homo sapiens) (P16473 whole entry, looked up): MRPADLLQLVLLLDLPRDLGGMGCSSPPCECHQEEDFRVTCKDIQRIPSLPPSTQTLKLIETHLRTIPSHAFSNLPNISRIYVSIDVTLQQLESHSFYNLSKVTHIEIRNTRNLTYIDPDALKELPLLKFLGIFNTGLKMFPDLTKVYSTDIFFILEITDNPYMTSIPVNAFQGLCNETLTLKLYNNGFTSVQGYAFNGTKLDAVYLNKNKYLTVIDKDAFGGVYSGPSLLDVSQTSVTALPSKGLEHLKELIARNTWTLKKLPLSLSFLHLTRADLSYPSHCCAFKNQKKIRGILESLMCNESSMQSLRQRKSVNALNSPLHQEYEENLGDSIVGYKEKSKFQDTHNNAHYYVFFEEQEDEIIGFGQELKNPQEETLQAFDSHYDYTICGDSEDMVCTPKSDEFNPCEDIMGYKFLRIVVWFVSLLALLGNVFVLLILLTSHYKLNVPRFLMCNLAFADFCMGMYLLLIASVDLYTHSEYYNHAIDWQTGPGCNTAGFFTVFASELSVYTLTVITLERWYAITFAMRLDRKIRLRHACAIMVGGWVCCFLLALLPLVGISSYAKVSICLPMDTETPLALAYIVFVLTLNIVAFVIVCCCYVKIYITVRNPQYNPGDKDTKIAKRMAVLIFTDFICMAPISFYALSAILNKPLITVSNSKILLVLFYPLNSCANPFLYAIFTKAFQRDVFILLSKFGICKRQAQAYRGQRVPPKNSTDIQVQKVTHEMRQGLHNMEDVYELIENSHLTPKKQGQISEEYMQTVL

On to `O=C(O)c1cc(-c2ccc(F)cc2F)ccc1O`, for which the Potency is 34.7 µM (active) in test [1] and 9.44 µM (active) in test [6]. Moreover, the Potency result in test [2], in test [3], in test [4], in [5], in test [7] and in test [8] was “inactive” each time. Besides, the Potency result in test [9], in [10], in test [11], in test [13] and in test [14] was “inactive” throughout. In addition, the activity change, positive = activation in test [12] (at 42.5 µM (top of the series)) was -14.2%.
For `CCC(=O)OC(=O)CC`, the Potency entry in test [1], in [2], in test [3], in test [4], in test [15] and in test [5] was “inactive” throughout. For the same molecule, the Potency result in test [16], in [8], in [9], in [10], in test [17] and in [13] was “inactive” in each case. Besides, the Potency entry in [14], in test [18] and in test [19] was “inactive” in each case.
Turning to `CC(C)Cn1cnc2c(N)nc3ccccc3c21`, the activity change, negative = inhibition in [1] is 5.54% [at 23.6 µM]. For the same molecule, the viability change, negative = cytotoxic was -20.4% [at 19 µM] in test [2] and 16.3% [at 19 µM] in test [5]. The activity change, negative = cytotoxicity was -10.6% [at 19 µM] in test [3], 18.6% [at 15.8 µM] in [8] and 0.631% [at 15.8 µM] in test [13]. The activity, negative = inhibition in [4] was 27.4% [at 19 µM]; in [6], 23.8% [at 19 µM]; in test [11], -22% [at 19 µM]. Also, the activation in [7] is 6.35% [at 19 µM]; in [16] it was 14.2% [at 19 µM]; in test [10] it was 0.447% [at 15.8 µM]. Moreover, the activation (H2AX phosphorylation) in [9] is -2.05% [at 31.6 µM]. For the same molecule, the activity change, positive = activation in test [12] (at 19 µM (top of the series)) was -11.2%. The cytotoxicity in [18] was 4.66% [at 15.8 µM]. Also, the activity change, negative = cytotoxic in test [19] is 1.75% [at 15.8 µM].
For the molecule `COc1cccc2c1C(=O)c1c(O)c3c(c(O)c1C2=O)C[C@@](O)(C(C)=O)C[C@@H]3O[C@H]1C[C@H](N)[C@H](O)[C@H](C)O1`, the Potency is 30.8 µM (active) and 473 nM (active) in test [20]; 19.4 µM (active) and 1.19 µM (active) in test [2]; 2.75 µM (active) and 211 nM (active) in [3]; 27.5 µM (active) in test [5]; 0.154 µM (active) in [7]; 0.0391 µM (active) in test [9]. Further, the Potency was 24.7 µM (active) in test [13]; 69.6 nM (active) and 3.4 nM (active) in test [14]; 43.9 µM (active) in test [18]; 19.6 µM (active) in test [19]. The Potency result in test [6], in test [17] and in [11] was “inactive” in each case. The activity change, positive = activation is -0.62% in test [12] (at 42.5 µM (top of the series)) and -74.3% in test [12] (at 92.4 µM (top of the series)).
For the molecule `Cc1c(F)c(N2CCNC(C)C2)cc2c1c(=O)c(C(=O)O)cn2C1CC1` (stereo not drawn), the Potency entry in test [1], in test [2], in [3], in [4], in [15] and in test [5] was “inactive” throughout. The Potency entry in [6], in [7], in test [16], in test [8], in [9] and in test [10] was “inactive” throughout. Moreover, the Potency result in test [17], in [11], in [13], in [14], in test [18] and in [19] was “inactive” throughout. Also, the activity change, positive = activation in test [12] (at 42.5 µM (top of the series)) is 9.53%.
For `O=C(c1ccc(O)c(O)c1)c1ccc(O)cc1O`, the Potency is 70.9 µM (active) in test [1], 68.5 µM (active) in test [6], 54.4 µM (active) in test [11] and 27.5 µM (active) in test [14]. Also, the Potency result in test [2], in [3], in test [4], in test [15], in test [7] and in [16] was “inactive” each time. Besides, the Potency result in [8], in test [13] and in [18] was “inactive” throughout. Further, in [12] (at 92.4 µM (top of the series)), the activity change, positive = activation is -38%.

The values are drawn from PubChem BioAssay (Tox21).
